# Screening data from PubChem BioAssay.
# Shown is part of a subset that was picked to be rich in hits.
# nsP2pro primary: inhibitors of chikungunya virus nsP2 protease. Q8JUX6. FRET peptide cleavage, nsP2pro, fluorescence 1 h. Potency, µM (top dose mostly 24.9 µM), inactives show at the top dose activity change, negative = inhibition, usual class: inhibitors. 1.1% of 31,000 active; also: nearly all actives have a fitted effect of over 60% in size
#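 Purified recombinant nsP2pro (150 nM final) in 10 mM Tris-HCl pH 8.0 with 0.01% Tween 20 was preincubated 15 min at room temperature with compound (7 concentrations, up to 25 uM). FRET peptide 2 substrate (2.5 uM final) was then added; fluorescence was read after 1 h.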
# nsP2 cell sec: secondary cell-based test for CHIKV nsP2 protease inhibitors | shares compounds with nsP2pro primary | cell-based CHIKV nsP2 protease reporter assay | Potency, µM (highest dose often 51.1 µM), inactives show at the top dose activity change, negative = inhibition, usual class: inhibitors | AID 1964100 | 10% of 450 active; also: nearly all actives have a fitted effect of over 70% in size
# NSP2 full ctr: selectivity test for CHIKV nsP2 protease inhibitors: full-length NSP2; shares compounds with nsP2pro primary; Full-length CHIKV NSP2 protease enzymatic counterscreen; Potency, µM (doses to about 50.7 µM), for inactives: top-dose activity change, negative = inhibition, usual class: inhibitors; 39% of 410 active; AID 1964101; also: nearly all actives have a fitted effect of over 65% in size
# Furin counterscr: inhibits human furin in a CHIKV nsP2 protease selectivity counterscreen; shares compounds with nsP2pro primary; Recombinant human furin enzymatic counterscreen, fluorogenic substrate; Potency, µM (highest dose often 50.6 µM), inactives show at the top dose activity change, negative = inhibition, most hits filed as inhibitors; 6% of 410 active
# NS23 peptide cs: selectivity test for CHIKV nsP2 protease inhibitors: endogenous NS2/3 peptide | shares compounds with nsP2pro primary | Purified CHIKV nsP2 protease, endogenous NS2/3 peptide cleavage | Potency, µM (highest dose often 51 µM), without a hit: at the top dose activity change, negative = inhibition, actives largely listed as inhibitors | 34% of 410 active; also: nearly all actives have a fitted effect of over 55% in size
# Papain counter: papain protease inhibition, counterscreen for nsP2pro inhibitors; purified papain protease activity, enzymatic inhibition; 5% of 410 active; Potency, µM (doses to about 51 µM), inactives show at the top dose activity change, negative = inhibition, actives largely listed as inhibitors; AID 1964104; shares compounds with nsP2pro primary
# Target sequence (P00784 whole entry, looked up): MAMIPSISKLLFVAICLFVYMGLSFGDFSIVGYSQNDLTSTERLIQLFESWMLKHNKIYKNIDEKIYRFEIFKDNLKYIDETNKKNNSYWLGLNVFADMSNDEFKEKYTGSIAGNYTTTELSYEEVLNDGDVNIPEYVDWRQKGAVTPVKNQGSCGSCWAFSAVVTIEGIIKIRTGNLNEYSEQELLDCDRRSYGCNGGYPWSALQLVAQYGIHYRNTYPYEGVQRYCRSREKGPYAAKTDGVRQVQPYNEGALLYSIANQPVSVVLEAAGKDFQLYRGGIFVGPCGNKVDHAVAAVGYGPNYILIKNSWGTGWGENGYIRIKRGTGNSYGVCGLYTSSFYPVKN
# nsP2pro conf qHTS: CHIKV nsP2 protease inhibition, confirmatory qHTS | shares compounds with nsP2pro primary | CHIKV nsP2 protease enzymatic activity, qHTS | Potency, µM (titrated, usually from 25.5 µM), without a hit: at the top dose activity change, negative = inhibition, most hits filed as inhibitors | 43% of 410 active; also: nearly all actives have a fitted effect of over 75% in size
# HCV NS3 counter: selectivity counter-screen for CHIKV nsP2 protease inhibitors: HCV NS3/4A | shares compounds with nsP2pro primary | HCV NS3/4A protease biochemical counterscreen | Potency, µM (series often up to 50.9 µM), usual class: inhibitors | 20% of 410 active; also: nearly all actives have a fitted effect of over 55% in size
# Numbers without * were called inactive; i = inactive; ? = inconclusive; . = not tested or not shown; [ ] = dose if it differs, or a comment. Calls follow the shape of the full dose curve. % is scaled to controls: 0 for no effect and ±100 for the full control effect; potency is read from the fitted curve at half-maximal effect.
SMILES,nsP2pro primary,others
Cc1cc(N[S+](=O)([O-])c2ccc(NC(=O)Cc3ccc(Cl)nc3)cc2)no1,-7%,
Cc1ccnc(NC(=S)N2CCN(c3ccc(C(F)(F)F)cc3[N+](=O)[O-])CC2)c1,-8%,
Cc1cccc(-c2noc(CCCC(=O)NCc3ccco3)n2)c1,-28%,
COc1ccc(C2CC(=O)c3c([nH]c(C(=O)OCc4ccccc4)c3C)C2)cc1OC (stereo unspecified),-17%,
CC(C)[C@H]1C(=O)N[C@@H](CCCN=C(N)N)C(=O)NCC(=O)N[C@@H](CC(=O)O)C(=O)N[C@H](Cc2ccccc2)C(=O)N1C,-1%,
Cc1cnn(-c2cc(N3CCC(n4cc(C5CCCC5)nn4)CC3)ncn2)c1,i,
c1c2c(cc3c1OCO3)-c1cc3ccc4c(c3c[n+]1CC2)OCO4,?,nsP2 cell sec=-6%;NSP2 full ctr=?;Furin counterscr=4.1µM*;NS23 peptide cs=?;Papain counter=-22%;nsP2pro conf qHTS=?;HCV NS3 counter=i
CC(=O)O[C@@H]1[C@@H](OC(=O)/C=C/c2ccccc2)[C@H](C)O[C@@H](O[C@H]2[C@@H]3C=CO[C@@H](O[C@@H]4O[C@H](CO)[C@@H](O)[C@H](O)[C@H]4O)[C@@H]3[C@@]3(CO)O[C@@H]23)[C@@H]1OC(C)=O,-10%[10 µM],
CC(C)n1nc(C#Cc2ccccc2)c2c(N)ncnc21,4.4µM*,nsP2 cell sec=87%;NSP2 full ctr=?;Furin counterscr=?;NS23 peptide cs=?;Papain counter=39%;nsP2pro conf qHTS=8µM*;HCV NS3 counter=?
CCc1ccc(CN2CCc3nc(N4CCN(CC)CC4)ncc3C2)cc1,23%,
CCCCN=C(N)NC(=N)N,-6%,
CCOC(=O)C(Cc1cccc(N2CCN(C(=O)OC(C)(C)C)CC2)c1)OC (stereo unspecified),3%,
O=C(NC1CCCCC1)N1Cc2[nH]cnc2C[C@H]1c1nc(-c2ccccc2)no1,31%[39.2 µM],
O=C(O)C1CCc2cc(C3CCCCC3)c(Cl)cc21 (stereo unspecified),6%,
CCOCCn1c(=O)n(Cc2cc(OC)ccn2)c2cc(C(=O)O)cnc21,1%,
CNC1=C(c2ccc(F)cc2)C(=O)N(Cc2ccccc2)C1,-9%,
COc1cc(OC)c(C(CC(=O)N2CC(C)CC(C)C2)c2ccc3c(c2)OCO3)c(OCC#N)c1 (stereo unspecified),i,
COc1cccc(CNc2ccc(S(=O)(=O)Nc3cnc4ccccc4c3)cc2)c1O,i,
N[C@@H](CO)C(=O)Nc1ccc(Cl)cc1C(=O)c1ccc[nH]1,-4%,
CNC1CCN(C(Cc2cccc(-c3ccncc3)c2)C(=O)c2sc3c(F)ccc(F)c3c2Cl)CC1 (stereo unspecified),.,nsP2 cell sec=?;NSP2 full ctr=?;Furin counterscr=-11%;NS23 peptide cs=-23%;Papain counter=-8%;nsP2pro conf qHTS=34%;HCV NS3 counter=i
Cc1cccc(N2CCN(S(=O)(=O)c3ccc(F)c(C(=O)Nc4cccc(Cl)c4C)c3)CC2C)c1 (stereo unspecified),-6%,
COc1ccc(C[C@H](C)NC[C@@H](O)c2ccc(O)c(NC=O)c2)cc1,12%,
CC(CCC(=O)O)[C@H]1CC[C@H]2[C@@H]3CC[C@@H]4C[C@H](O)CC[C@]4(C)[C@H]3C[C@H](O)[C@]12C (stereo partly specified),-5%,
O=C(O)c1ccc(-n2cccc2/C=C2\SC(=O)N(Cc3ccccc3Cl)C2=O)cc1,i,
O=c1c2ccccc2[se]n1-c1ccccc1,4.4µM*,nsP2 cell sec=?;NSP2 full ctr=?;Furin counterscr=2.1µM*;NS23 peptide cs=9.2µM*;Papain counter=-11%;nsP2pro conf qHTS=2.2µM*;HCV NS3 counter=3.7µM*
SMILES,nsP2pro primary,others
C[C@@H]1O[C@@H](O[C@H]2[C@@H]3C=CO[C@@H](O[C@@H]4O[C@H](CO)[C@@H](O)[C@H](O)[C@H]4O)[C@@H]3[C@@]3(CO)O[C@@H]23)[C@H](OC(=O)/C=C/c2ccccc2)[C@H](O)[C@H]1O,23%[10 µM],
O=C1c2ccccc2NC(c2ccc(-c3cccs3)o2)N1O (stereo unspecified),5.6µM*,nsP2 cell sec=-30%;NSP2 full ctr=32%;Furin counterscr=-14%;NS23 peptide cs=4%;Papain counter=-5%;nsP2pro conf qHTS=34%;HCV NS3 counter=i
CCOC(=O)c1ccoc1-c1ccc2ncnc(NCc3ncc[nH]3)c2c1,-1%,
C=C1C(=O)O[C@@H]2/C=C(/C)CC3C=C(C[C@H](OC(=O)/C(C)=C\C)[C@@H]12)C(=O)O3 (stereo partly specified),-30%,
CCCOc1nccnc1NC1CCN(C(=O)c2cccnc2)CC1,i,
O=C(c1ccc(Cl)nc1)N1CCC2(CC1)CCN(Cc1cccs1)c1ccccc1O2,-2%,
CCCN1C[C@H](C)[C@@H](O)[C@](C)(O)[C@@H](CC)OC(=O)[C@H](C)[C@@H](O[C@H]2C[C@@](C)(OC)[C@@H](O)[C@H](C)O2)C(C)[C@@H](O[C@@H]2O[C@H](C)C[C@H](N(C)C)[C@H]2O)[C@](C)(O)C[C@H]1C (stereo partly specified),4%,
Cc1noc(C)c1[S+](=O)([O-])N1CCCC1C(=O)N1CCC(c2nc3ccncc3[nH]2)CC1 (stereo unspecified),i,
O=C(Nc1ccc(N2CCOCC2)c(C(=O)O)c1)c1ccc(Br)cc1,3.5µM*,nsP2 cell sec=11%;NSP2 full ctr=2.9µM*;Furin counterscr=?;NS23 peptide cs=6.5µM*;Papain counter=3%;nsP2pro conf qHTS=5.7µM*;HCV NS3 counter=1.6µM*
O=C(NCc1nc(-c2ncccn2)no1)c1csc(-c2cccs2)n1,-5%,
O=C(NCCNC(=O)c1ccccc1F)c1ccc(-c2cncnc2)cc1,i,
Cn1nnnc1SCC1=C(C(=O)O)N2C(=O)[C@H](NC(=O)C(O)c3ccccc3)C2SC1 (stereo partly specified),-19%,
Cc1ccc(S(=O)(=O)Nc2cc([N+](=O)[O-])ccc2C(=O)Nc2nc(-c3ccccc3)cs2)cc1,i,
CCOC(=O)c1ccc(O)c2ncc(N3CCC(C(=N)N)CC3)cc12,2%,
Cc1nnc(-c2ccccc2)n1CCCn1ccnc1,-7%,
CNc1nc(C(=O)N2CCC(c3nccn3Cc3ccncc3)CC2)cs1,-2%,
CC(C)(C)c1cnc([C@@H]2COCCN2C2CCCCC2)[nH]1,i,
CCC(C)/C=C(C)/C=C/C1=CC2=C(Cl)C(=O)C(C)(OC(C)=O)C(=O)C2=CO1 (stereo unspecified),?,nsP2 cell sec=-14%[33.5 µM];NSP2 full ctr=?;Furin counterscr=-19%[33.5 µM];NS23 peptide cs=?;Papain counter=?;nsP2pro conf qHTS=?;HCV NS3 counter=i
